IL-1B inflam inh: inhibitors of inflammasome signaling (IL-1 beta secretion); 360,000 tested, 4.7% active; activity change, % at 57.5 µM; THP-1 LPS/ATP IL-1B secretion, AlphaLISA, 16 h; active compounds read low; in the data active = activity change below about -50%; inconclusive = mostly about -30% to -49%
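THP-1 cells pretreated 1 hr with compounds (up to 57.5 uM final), then stimulated with LPS (250 ng/mL final) plus ATP (1.25 mM final); secreted IL-1B measured by AlphaLISA after 16 hr, decreased signal indicating inhibition.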
ELG1 repair inh: blocks ELG1-dependent DNA repair in HEK293T cells; 330,000 tested, 2.3% active; Potency, µM (highest dose often 46.1 µM), actives largely listed as inhibitors; HEK293T ELG1-luciferase reporter, luminescence, 16 h; DNA damage induced by 5-fluorouridine; note: nearly all actives have a fitted effect of over 55% in size
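Step one: seed 2,000 cells per well. Step two: pin-transfer compound or DMSO alongside 5-fluorouridine. Step three: incubate 16 hr, 37 °C, 5% CO2. Step four: add ONE-Glo, wait 30 min, read luminescence.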
TDP1 cell CPT: growth inhibition of DT40 Tdp1-/-;hTDP1 cells with camptothecin (screen for TDP1 inhibitors); 420,000 tested, 12% active; chicken DT40 Tdp1-/-;hTDP1 cells + 20 nM CPT, ATP luminescence, 48 h; AID 686979; Potency, µM (series often up to 46.2 µM), actives largely listed as inhibitors; note: nearly all actives have a fitted effect of over 55% in size
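Chicken DT40 Tdp1-/- cells complemented with human TDP1, 400 cells/well, exposed to compounds plus 20 nM camptothecin for at least 48 h at 37 C; viability read as ATP content by CellTiter-Glo luminescence.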
DT40 TDP1 no CPT: qHTS for Inhibitors of human tyrosyl-DNA phosphodiesterase 1 (TDP1): qHTS in cells in absence of CPT | DT40 Tdp1-/- hTDP1 cells, no CPT, ATP luminescence, 48 h | Potency, µM (top dose mostly 46.2 µM), most hits filed as inhibitors | 420,000 tested, 15% active; note: nearly all actives have a fitted effect of over 55% in size
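Seeded 400 DT40-hTDP1 cells/well (vehicle DMSO, no 20 nM CPT); pinned compounds; ≥48 hr at 37 °C; CellTiter-Glo luminescence as viability measure.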
VP16 counter: Gal4-VP16 reporter inhibition counter-screen; Drosophila S2 Gal4-VP16 UAS-luciferase, luminescence, 20 h; Potency, µM (titrated, usually from 53.6 µM), hits mostly inhibitors; 310,000 tested, 3.5% active; AID 2546;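 note: Gal4-VP16 expression switched on by copper sulfate through the metallothionein promoter; nearly all actives have a fitted effect of over 50% in size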
RORg inh: ROR gamma (mouse) transcription inhibition; Drosophila S2 Gal4-RORgamma UAS-luciferase reporter, 20 h; Potency, µM (doses to about 53.6 µM), hits mostly inhibitors; 310,000 tested, 5.4% active; AID 2551; note: nearly all actives have a fitted effect of over 60% in size
Target sequence (P51450 whole entry, looked up, the tested form may be a part): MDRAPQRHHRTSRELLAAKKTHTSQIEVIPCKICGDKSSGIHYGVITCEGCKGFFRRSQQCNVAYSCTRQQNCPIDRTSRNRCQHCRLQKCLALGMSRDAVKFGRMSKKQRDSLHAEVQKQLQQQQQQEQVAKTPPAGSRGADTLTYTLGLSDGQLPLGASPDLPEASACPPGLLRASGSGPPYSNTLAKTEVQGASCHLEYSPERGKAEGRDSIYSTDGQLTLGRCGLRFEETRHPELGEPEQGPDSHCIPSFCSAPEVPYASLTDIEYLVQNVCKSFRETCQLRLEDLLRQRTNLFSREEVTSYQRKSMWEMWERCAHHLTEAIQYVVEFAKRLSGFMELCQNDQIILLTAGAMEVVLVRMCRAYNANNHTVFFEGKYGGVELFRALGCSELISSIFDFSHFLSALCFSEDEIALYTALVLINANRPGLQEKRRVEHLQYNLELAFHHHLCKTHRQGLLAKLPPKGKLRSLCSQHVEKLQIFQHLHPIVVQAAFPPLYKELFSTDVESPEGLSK
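ROR gamma transcriptional activity was tracked as Gal4-UAS luciferase output in stably transfected Drosophila Schneider cells, with compound added 1 hr before 700 uM copper sulfate induction and a 20 hr ambient-temperature incubation.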
Each line names hits and unclear results; the compound was inactive in the other large screens. Hits are enriched below; roughly 21% of the tested compounds scored in any of these assays. Unless noted, calls come from the whole dose curve; as a rule, active = well fitted curve in the direction sought with a large enough effect; inconclusive = small, poorly fitted or top-dose-only effect, or another doubt; inactive = no such curve, though single readings can be large; an effect the other way counts as inactive or inconclusive.

CC(=O)c1ccc(C2C=CC(O)C(CO)O2)cc1 (centres undefined)	none (no result: IL-1B inflam inh, ELG1 repair inh, TDP1 cell CPT, DT40 TDP1 no CPT)
Cc1ccc(Nc2nc(-c3ccc(S(=O)(=O)N4CCOCC4)cc3)cs2)cc1	TDP1 cell CPT inconclusive, DT40 TDP1 no CPT inconclusive (no result: ELG1 repair inh, VP16 counter, RORg inh)
COc1ccc(OC)c(CNC(=O)c2cc3c(-c4ccc(OC)c(OC)c4)nn(C)c3s2)c1	TDP1 cell CPT inconclusive, DT40 TDP1 no CPT 8.2µM (no result: IL-1B inflam inh, ELG1 repair inh, VP16 counter, RORg inh)
CCCOc1cccc(C(=O)Nc2ccc3c(c2)OCCO3)c1	ELG1 repair inh inconclusive, DT40 TDP1 no CPT 23µM
C=C(C)C(=O)OCCOC(=O)C(=C)C	none (no result: IL-1B inflam inh, ELG1 repair inh, TDP1 cell CPT, DT40 TDP1 no CPT)
Cc1cc(C)cc(N(CC(=O)NCCSc2ccccn2)S(=O)(=O)c2ccccc2)c1	ELG1 repair inh inconclusive, TDP1 cell CPT inconclusive, DT40 TDP1 no CPT 26µM
CC(C)OCCCNC(=O)c1cc2c(-c3ccc(Cl)cc3)nn(C)c2s1	TDP1 cell CPT inconclusive, DT40 TDP1 no CPT 21µM (no result: IL-1B inflam inh, ELG1 repair inh, VP16 counter, RORg inh)
CCN(Cc1ccccc1)S(=O)(=O)c1ccc(F)cc1	none
Cc1cc2cc(CCNC(=O)c3ccc(C)c([N+](=O)[O-])c3)c(=O)[nH]c2cc1C	ELG1 repair inh inconclusive, TDP1 cell CPT inconclusive, DT40 TDP1 no CPT 13µM, RORg inh inconclusive
COc1cc(C(F)(F)F)ccc1C(=O)NCCc1ccco1	IL-1B inflam inh inconclusive, ELG1 repair inh inconclusive
CCOc1cccc(C(=O)Nc2ccc(S(=O)(=O)N(Cc3ccccc3)c3ccccc3)cc2)c1	TDP1 cell CPT inconclusive, DT40 TDP1 no CPT 2.3µM (no result: IL-1B inflam inh, ELG1 repair inh, VP16 counter, RORg inh)
CCOC(=O)N1CCN(C(=O)c2ccccc2NC(=O)c2ccc(C(C)(C)C)cc2)CC1	none
Cc1nn(-c2ccccc2)c(OC(=O)C(C)C)c1Sc1ccccc1	DT40 TDP1 no CPT inconclusive (no result: IL-1B inflam inh, ELG1 repair inh, VP16 counter, RORg inh)
O=C1c2ccccc2C(=O)N1Cc1cnc(N2CCN(c3ccccc3)CC2)s1	ELG1 repair inh inconclusive, TDP1 cell CPT 8.2µM, DT40 TDP1 no CPT 12µM
Cc1cc2cc(CCNC(=O)C(C)C)c(=O)[nH]c2cc1C	none (no result: ELG1 repair inh, VP16 counter, RORg inh)
Cc1cccc(C)c1NC(=O)CSC(=O)c1sc2ccccc2c1Cl	none (no result: IL-1B inflam inh)
Clc1ccccc1OCCn1cnc2ccccc21	ELG1 repair inh inconclusive
CCOC(=O)c1sc2nc(CC(=O)OC)nc(N3CCN(c4ccccn4)CC3)c2c1C	ELG1 repair inh 9.2µM, TDP1 cell CPT 23µM, DT40 TDP1 no CPT 18µM, RORg inh inconclusive
O=C(Nc1ccc(Cl)c(S(=O)(=O)N2CCOCC2)c1)c1ccccn1	RORg inh inconclusive
Cn1c(SCc2nc(-c3ccc(Cl)cc3)no2)nnc1-c1cccs1	IL-1B inflam inh inconclusive, ELG1 repair inh inconclusive, TDP1 cell CPT inconclusive, DT40 TDP1 no CPT 16µM
COc1ccc(/C=N/Nc2nc(N3CCCC3)nc(N3CCCC3)n2)c(OC)c1OC	ELG1 repair inh inconclusive, RORg inh 7.9µM
O=C(NCc1ccccc1)C1=C[C@@H](c2coc3ccccc3c2=O)C[C@@H](OCc2ccc(CO)cc2)O1	ELG1 repair inh inconclusive, TDP1 cell CPT 10µM, DT40 TDP1 no CPT 9.2µM
COc1cccc(C2=NOC(C(=O)NCc3ccc(F)cc3)C2)c1 (centres undefined)	TDP1 cell CPT 12µM, DT40 TDP1 no CPT 18µM
Cc1cc(F)ccc1Nc1nc2ccc(Cl)cc2n2cnnc12	none (no result: IL-1B inflam inh, ELG1 repair inh, VP16 counter, RORg inh)
Cc1nc(-c2ccc(Cl)cc2)sc1C1(C)CC(c2ccc(C#N)cc2)=NO1 (centres undefined)	ELG1 repair inh inconclusive, TDP1 cell CPT inconclusive, DT40 TDP1 no CPT inconclusive
O=C(Nc1cccc(NC(=O)c2cccs2)c1)c1ccc(F)cc1	IL-1B inflam inh -61, TDP1 cell CPT inconclusive, DT40 TDP1 no CPT inconclusive
Cc1cccc(Cn2c(C(C)O)nc3ccccc32)c1 (centres undefined)	none
CCC(=O)N1CCCC(C(=O)NS(=O)(=O)c2cc(C)c(Cl)cc2C)CC1 (centres undefined)	none (no result: ELG1 repair inh, VP16 counter, RORg inh)
